# Assay results as given in PubChem BioAssay AID1159580 (chemical genetic matrix, 2015).
# Out of some 5,500 compounds screened, about 2,000 (36%) were called active. Roughly 18% stayed inconclusive and do not appear here. The list shows a part of the results. Values without a mark were called inactive. No stated cut-off is given here; in the data, active means normalized growth mostly below about 0.91 (no sharp cut-off); inconclusive means no clear call, values can overlap the other calls; inactive means mostly above about 0.92.
# Assay: chemical genetic growth profiling, strain panel (AID 1159580);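 further: tested at 20 µM; growth read once vehicle control cultures reached saturation at 30 °C; 1 = growth at the plate median or of vehicle wells; lower values mean less growth of the strain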
# Details: S. cerevisiae deletion strains, growth OD
smiles,measurement,setting,value
Cc1cc(Br)c(NC(=O)C(Cl)(Cl)Cl)c(Br)c1,normalized growth,"locus YAL013W, strain DEP1, hits give low values",0.917 (active)
same,normalized growth,"locus YBR229C, strain ROT2, hits give low values",0.911 (active)
same,normalized growth,"locus YDL101C, strain DUN1, hits give low values",0.936
same,normalized growth,"locus YDR150W, strain NUM1, hits give low values",0.909
same,normalized growth,"locus YEL061C, strain CIN8, hits give low values",0.93
same,normalized growth,"locus YGR078C, strain PAC10, hits give low values",0.905 (active)
same,normalized growth,"locus YHR030C, strain SLT2, hits give low values",0.592 (active)
same,normalized growth,"locus YHR087W, strain rtc3, hits give low values",0.899 (active)
same,normalized growth,"locus YJR043C, strain POL32, hits give low values",0.927
same,normalized growth,"locus YJR075W, strain HOC1, hits give low values",0.923
same,normalized growth,"locus YKL190W, strain CNB1, hits give low values",0.958
same,normalized growth,"locus YLR039C, strain RIC1, hits give low values",0.538 (active)
same,normalized growth,"locus YLR058C, strain SHM2 (second series), hits give low values",0.907 (active)
same,normalized growth,"locus YLR085C, strain ARP6, hits give low values",0.73 (active)
same,normalized growth,"locus YLR262C, strain YPT6, hits give low values",0.579 (active)
same,normalized growth,"locus YML094W, strain GIM5, hits give low values",0.944
same,normalized growth,"locus YMR219W, strain ESC1, hits give low values",0.933 (active)
same,normalized growth,"locus YMR263W, strain SAP30, hits give low values",0.96
same,normalized growth,"locus YMR307W, strain GAS1, hits give low values",0.648 (active)
same,normalized growth,"locus YNL153C, strain GIM3, hits give low values",0.947
same,normalized growth,"locus YNL298W, strain CLA4 (second series), hits give low values",0.875
same,normalized growth,"locus YNL322C, strain KRE1, hits give low values",0.94 (active)
same,normalized growth,"locus YNR030W, strain Alg12, hits give low values",0.938
same,normalized growth,"locus YOL006C, strain TOP1, hits give low values",0.615 (active)
same,normalized growth,"locus YPL055C, strain LGE1, hits give low values",0.919
same,normalized growth,"locus YPL241C, strain CIN2, hits give low values",0.939
same,normalized growth,"locus YPR135W, strain CTF4, hits give low values",0.736
